Source: PubChem BioAssay
Calls of active or inactive are those of the source. The rule behind the calls is not given here.

The molecules below were run against Lethal factor (Bacillus anthracis) (UniProt P15917) (assay: Bacillus anthracis lethal factor inhibition, microsphere flow cytometry protease assay, validation at 10 µM (AID 588461)). Settings: multiplex microsphere protease cleavage assay, stronger effect = higher value.

Row | Compound | inhibition
1 | Cc1nc2ccccc2n1CC(=O)NC1CCCC1 | -4.4% (inactive)
2 | CC1CCCc2sc3ncn(N)c(=N)c3c21 (stereo not given) | -1.1% (inactive)
3 | COC(=O)c1cc(OC)c(OC)cc1NC(=O)Nc1ccc(OC)cc1OC | 5.9% (inactive)
4 | O=C(COc1ccc2c(-c3ccccc3)cc(=O)oc2c1)NCc1cccs1 | -6% (inactive)
5 | O=C(O)/C=C/c1cnc[nH]1 | -0.5% (inactive)
6 | O=c1[nH]cnc2c1ncn2[C@@H]1O[C@H](CO)[C@@H](O)[C@H]1O | -8% (inactive)
7 | CCOc1cc(C=O)ccc1OCCSc1ccc(C)cc1 | -3.6% (inactive)
8 | Cc1ccnc2c1NC(=O)c1cccnc1N2C1CC1 | -4.5% (inactive)
9 | O=c1[nH]cnc2[nH]ncc12 | -1.1% (inactive)
10 | O=C(CCN1CCC(c2ccccc2)C1)c1ccc2c(c1)OCCO2 (stereo not given) | -1.8% (inactive)
11 | O=C(/C=C/c1ccco1)Nc1ccccc1C(=O)O | 1.7% (inactive)
12 | Cc1ccc(O)c(CCc2ccccc2)n1 | -5.5% (inactive)
13 | C=CCc1cccc2cc(C(=O)Nc3ccc(CC(=O)O)cc3)c(=O)oc12 | 0.8% (inactive)
14 | CCOC(=O)c1ccc(N2C(=O)C(CC(N)=O)N(CCc3ccc(OC)c(OC)c3)C2=S)cc1 (stereo not given) | -0.3% (inactive)
15 | O=C(O)CCn1cnc2ccccc2c1=O | -3.5% (inactive)
16 | O=C(Nc1ccccc1)OCC1CCCN2CCCCC12 (stereo not given) | 2.5% (inactive)
17 | Cc1cccc(C2=N/C(=C\c3cccnc3)C(=O)O2)c1 | 3.7% (inactive)
18 | COc1cc(OC)c(C2C(C#N)=C(N)OC3=C2C(=O)CC(C)(C)C3)cc1OC (stereo not given) | 4.6% (inactive)
19 | Cn1c(=O)c(C(=O)NCCO)c(O)c2ccccc21 | -2.2% (inactive)
20 | COc1ccc(/C=C\c2nc(=O)c3ccccc3o2)cc1 | -3.7% (inactive)

Row | Compound | inhibition
21 | CC(=O)[C@@H]1[C@@H](C(=O)c2ccc(C)cc2)[C@]2(C(=O)Nc3ccccc32)[C@H]2C=Cc3cc(F)ccc3N12 | -6.9% (inactive)
22 | O=c1[nH]c(=O)n([C@H]2C[C@H](O)[C@@H](CO)O2)cc1F | 1.1% (inactive)
23 | COC(=O)c1sccc1NC(=O)Nc1ccccc1F | 1.2% (inactive)
24 | c1ccc(Cn2ncc3c(Nc4ccccc4)ncnc32)cc1 | -0.5% (inactive)
25 | CC1(C)NC(C(=O)O)Cc2c1[nH]c1ccccc21 (stereo not given) | -2.8% (inactive)
26 | COc1ccc2[nH]c3c(c2c1)CCNC3C1CC=C(C)CC1 (stereo not given) | 3.8% (inactive)
27 | O=C(O)/C=C/c1ccc(O)c(O)c1 | -1.7% (inactive)
28 | CCCC(=O)O[C@]1(C(=O)COC(C)=O)CC[C@H]2[C@@H]3C[C@H](F)C4=CC(=O)C=C[C@]4(C)[C@@]3(F)[C@@H](O)C[C@@]21C | -0.6% (inactive)
29 | COc1ccc2c(c1OC)C(=O)NC(C)=C(C(=O)OC(C)(C)C)C2O (stereo not given) | -5.3% (inactive)
30 | CCn1c(SCC(=O)c2ccccc2)nc2ccccc2c1=O | -5.1% (inactive)
31 | O=C1Cc2ccccc2C(c2ccccc2)N1 (stereo not given) | -3.1% (inactive)
32 | COc1ccc2[nH]cc(C(=O)CCl)c2c1 | -5.3% (inactive)
33 | Cc1cc(C(C)(C)C)cc(C)c1CC1=NCCN1 | 1.8% (inactive)
34 | CCN1C(=O)C(CC(=O)Nc2ccc(OC)cc2)N(CCc2ccc(F)cc2)C1=S (stereo not given) | 1.4% (inactive)
35 | Cc1ccc(C2CC(=O)C(C=NCCN3CCN(CC(=O)Nc4cc(C)cc(C)c4)CC3)=C(O)C2)cc1 (stereo not given) | 0.4% (inactive)
36 | C1COC(NC(C2CC2)C2CC2)=N1 | -5% (inactive)
37 | O=c1c2ccccc2nc2n1-c1ccccc1CCC2 | 12.2% (inactive)
38 | OC[C@@H](O)[C@@H](O[C@H]1O[C@H](CO)[C@@H](O)[C@H](O)[C@H]1O)[C@H](O)[C@@H](O)CO | 3.8% (inactive)
39 | CC1(C)Cc2nc3sc4c(=O)n(CC(N)=O)cnc4c3cc2CO1 | -3.8% (inactive)
40 | CNCCCC12CCC(c3ccccc31)c1ccccc12 | -5% (inactive)
